Structures can show the parent of a compound that is named as a salt.
How the values were obtained:
Details in all cases: incubation time: 27 h, anaerobic, 37 °C;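 for the amine columns active = adjusted P below 0.05 in both replicates with a change the same way and a mean fold change under 0.8 or over 1.25; inactive = the rest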
[1] = test system: Clostridium sporogenes DSM 1664; experiment: growth (OD595) fold change vs plate DMSO controls (fold change (ratio)); higher = more growth
In short: (§1)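 The reported measure is growth: the fold change against the median of DMSO controls on the plate. Absorbance at 595 nm from anaerobic 96-well mGAM cultures grown for 27 h at 37 °C was blank-subtracted, corrected for background with 20 µM compound solutions in water, and converted to OD with a calibration factor of 5. Fold changes above 1.5 appear as NA, and values are the mean of 2 biological replicates.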

Escherichia coli IAI1 [2] = experiment: as above
In short: as §1

[3] = test system: Klebsiella aerogenes DSM 30053; experiment: as above
In short: as §1

[4] = test system: Ruminococcus gnavus DSM 108212; experiment: as above
In short: as §1

[5] = test system: Klebsiella aerogenes DSM 30053; experiment: fold change of Histamine concentration vs plate DMSO controls (fold change (ratio)); higher = more amine produced, active = hit call of the paper (significant change in both replicates, either direction)
In short: (§2)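 Extracts of whole anaerobic mGAM cultures were analysed for amines by LC–triple-quadrupole MS with dynamic MRM and external calibration curves, with drift corrected within batch. Four gut strains were grown at 37 °C for 27 h in 80 µL wells with compounds at 20 µM final, sweeteners at 50 µM final. Each value expresses fold change over plate DMSO controls. The average of 2 biological replicates is shown.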

[6] = test system: Clostridium sporogenes DSM 1664; experiment: fold change of Tryptamine concentration vs plate DMSO controls (fold change (ratio)); higher = more amine produced, active = hit call of the paper (significant change in both replicates, either direction)
In short: as §2

[7] = test system: Ruminococcus gnavus DSM 108212; experiment: as above
In short: as §2

Escherichia coli IAI1 [8] = experiment: fold change of Putrescine concentration vs plate DMSO controls (fold change (ratio)); higher = more amine produced, active = hit call of the paper (significant change in both replicates, either direction)
In short: as §2

[9] = test system: Klebsiella aerogenes DSM 30053; experiment: as above
In short: as §2

Escherichia coli IAI1 [10] = experiment: fold change of Cadaverine concentration vs plate DMSO controls (fold change (ratio)); higher = more amine produced, active = hit call of the paper (significant change in both replicates, either direction)
In short: as §2

[11] = test system: Klebsiella aerogenes DSM 30053; experiment: as above
In short: as §2

[12] = test system: Ruminococcus gnavus DSM 108212; experiment: fold change of 2-Phenylethylamine concentration vs plate DMSO controls (fold change (ratio)); higher = more amine produced, active = hit call of the paper (significant change in both replicates, either direction)
In short: as §2

Row | Compound | growth [1] | growth (Escherichia coli IAI1 [2]) | growth [3] | growth [4] | fold change of Histamine concentration [5] | fold change of Tryptamine concentration [6] | fold change of Tryptamine concentration [7] | fold change of Putrescine concentration (Escherichia coli IAI1 [8]) | fold change of Putrescine concentration [9] | fold change of Cadaverine concentration (Escherichia coli IAI1 [10]) | fold change of Cadaverine concentration [11] | fold change of 2-Phenylethylamine concentration [12]
1 | CN(C)CCCN1c2ccccc2CCc2ccc(Cl)cc21 [Clomipramine hydrochloride] (20 µM) | 1.07 | 0.978 | 0.972 | 0.705 | 1.04 (inactive) | 1.04 (inactive) | 0.823 (inactive) | 0.997 (inactive) | 1.03 (inactive) | 1.06 (inactive) | 0.985 (inactive) | 0.82 (inactive)
2 | O=C(CO)[C@@H](O)[C@H](O)[C@@H](CO)O[C@H]1O[C@H](CO)[C@@H](O)[C@H](O)[C@H]1O [Leucrose] (50 µM) | 0.936 | 0.999 | 1.01 | 0.99 | 1.02 (inactive) | 1.03 (inactive) | 0.993 (inactive) | 1.05 (inactive) | 1 (inactive) | 1.02 (inactive) | 0.992 (inactive) | 0.968 (inactive)
3 | O=c1oc2cc(O)ccc2s1 [Tioxolone] (20 µM) | 1.04 | 1.01 | 0.979 | 1.07 | 1.02 (inactive) | 1.05 (inactive) | 0.987 (inactive) | 1.02 (inactive) | 0.997 (inactive) | 0.989 (inactive) | 0.987 (inactive) | 0.959 (inactive)
4 | CCCNCC(O)COc1ccccc1C(=O)CCc1ccccc1 (stereo not given) [Propafenone hydrochloride] (20 µM) | 1.01 | 0.96 | 1.12 | 0.759 | 0.848 (inactive) | 1.01 (inactive) | 1.03 (inactive) | 0.987 (inactive) | 0.99 (inactive) | 1.05 (inactive) | 1.02 (inactive) | 1.06 (inactive)
5 | Brc1c(NC2=NCCN2)ccc2nccnc12 [Brimonidine L-tartrate] (20 µM) | 0.988 | 1.06 | 0.999 | 1.03 | 0.928 (inactive) | 1.07 (inactive) | 0.885 (inactive) | 0.973 (inactive) | 0.971 (inactive) | 0.919 (inactive) | 1.06 (inactive) | 1.05 (inactive)
6 | O=C(Cn1ccnc1[N+](=O)[O-])NCCO [Etanidazole] (20 µM) | 0.988 | 1.01 | 1.06 | 0.954 | 0.832 (inactive) | 0.98 (inactive) | 1.28 (active) | 0.91 (inactive) | 1.03 (inactive) | 1.02 (inactive) | 1.11 (inactive) | 1.83 (active)
7 | CCCN(CCC)CCc1cccc2c1CC(=O)N2 [Ropinirole hydrochloride] (20 µM) | 1.07 | 0.95 | 0.961 | 1.02 | 1.08 (inactive) | 1 (inactive) | 1 (inactive) | 0.952 (inactive) | 1.02 (inactive) | 0.978 (inactive) | 0.986 (inactive) | 1.02 (inactive)
8 | Fc1ccc(C(c2ccc(F)cc2)N2CCN(C/C=C/c3ccccc3)CC2)cc1 [Flunarizine dihydrochloride] (20 µM) | 1.15 | 1.05 | 1.1 | 0.897 | 0.894 (inactive) | 1.05 (inactive) | 0.851 (inactive) | 1.07 (inactive) | 0.981 (inactive) | 0.979 (inactive) | 1.04 (inactive) | 0.977 (inactive)
9 | O=C1c2c(O)cccc2Cc2cccc(O)c21 [Anthralin] (20 µM) | 1.07 | 0.981 | 1.03 | 0.95 | 1.05 (inactive) | 1.1 (inactive) | 0.996 (inactive) | 1.02 (inactive) | 1.01 (inactive) | 0.992 (inactive) | 0.999 (inactive) | 0.91 (inactive)
10 | Cc1ccsc1/C=C/C1=NCCCN1C [Morantel tartrate] (20 µM) | 1.2 | 1.07 | 1.08 | 1.08 | 0.92 (inactive) | 0.936 (inactive) | 0.918 (inactive) | 1.01 (inactive) | 1 (inactive) | 1.03 (inactive) | 1.01 (inactive) | 0.957 (inactive)
11 | Cc1cc(N)c2ccccc2[n+]1CCCCCCCCCC[n+]1c(C)cc(N)c2ccccc21 [Dequalinium dichloride] (20 µM) | 0.993 | 0.99 | 1.11 | 0.565 | 0.873 (inactive) | 0.951 (inactive) | 0.896 (inactive) | 0.933 (inactive) | 1 (inactive) | 0.968 (inactive) | 1.01 (inactive) | 0.921 (inactive)
12 | Oc1c(Cl)cc(Cl)c(Cl)c1Cc1c(O)c(Cl)cc(Cl)c1Cl [Hexachlorophene] (20 µM) | 0 | 0.943 | 0.999 | 0 | 1.17 (inactive) | 0.0251 (active) | 0.0326 (active) | 0.982 (inactive) | 1.02 (inactive) | 1.1 (inactive) | 1.02 (inactive) | 0.0393 (active)
13 | Clc1ccc(C(Cn2ccnc2)OCc2csc3c(Cl)cccc23)c(Cl)c1 (stereo not given) [Sertaconazole nitrate] (20 µM) | 0.896 | 1.1 | 0.993 | 0.501 | 0.978 (inactive) | 1.12 (inactive) | 0.435 (active) | 1.08 (inactive) | 0.954 (inactive) | 0.973 (inactive) | 1.03 (inactive) | 0.591 (inactive)
14 | O=C(c1ccc(OCCN2CCCCC2)cc1)c1c(-c2ccc(O)cc2)sc2cc(O)ccc12 [Raloxifene hydrochloride] (20 µM) | 1.19 | 1.08 | 1.04 | 1.2 | 0.986 (inactive) | 0.932 (inactive) | 0.941 (inactive) | 0.976 (inactive) | 1.03 (inactive) | 1.01 (inactive) | 1.01 (inactive) | 0.917 (inactive)
15 | CC[N+](CC)(CC)CCC(O)(c1ccccc1)C1CCCCC1 (stereo not given) [Tridihexethyl chloride] (20 µM) | 0.911 | 1 | 1.01 | 1.16 | 0.955 (inactive) | 1.17 (inactive) | 1.06 (inactive) | 0.812 (inactive) | 0.975 (inactive) | 0.857 (inactive) | 1.02 (inactive) | 1.03 (inactive)
16 | CC(=O)OCC(=O)NCCCOc1cccc(CN2CCCCC2)c1 [Roxatidine acetate hydrochloride] (20 µM) | 1.02 | 1.06 | 1.01 | 0.677 | 0.958 (inactive) | 0.989 (inactive) | 0.972 (inactive) | 1.27 (inactive) | 1.01 (inactive) | 1.18 (inactive) | 1.01 (inactive) | 0.905 (inactive)
17 | O=C(O)Cc1ccc(-c2ccccc2)cc1 [Felbinac] (20 µM) | 1 | 1.01 | 1.08 | 1.01 | 0.921 (inactive) | 0.994 (inactive) | 1.01 (inactive) | 1.03 (inactive) | 0.976 (inactive) | 0.989 (inactive) | 0.998 (inactive) | 1.01 (inactive)
18 | CN1Cc2c(N)cccc2C(c2ccccc2)C1 (stereo not given) [Nomifensine maleate] (20 µM) | 1.07 | 0.982 | 1.01 | 1.1 | 0.994 (inactive) | 0.989 (inactive) | 1.04 (inactive) | 0.989 (inactive) | 1.01 (inactive) | 0.935 (inactive) | 1.02 (inactive) | 0.992 (inactive)
19 | CC[C@@H]([C@H](C)O)n1ncn(-c2ccc(N3CCN(c4ccc(OC[C@@H]5CO[C@@](Cn6cncn6)(c6ccc(F)cc6F)C5)cc4)CC3)cc2)c1=O [Posaconazole hydrate] (20 µM) | 0.942 | 1.02 | 1.02 | 1.03 | 1.11 (inactive) | 0.993 (inactive) | 1 (inactive) | 1.04 (inactive) | 1.03 (inactive) | 1.02 (inactive) | 0.992 (inactive) | 1.02 (inactive)
20 | CC(C)(C)NC[C@H](O)COc1ccccc1C1CCCC1 [Penbutolol sulfate] (20 µM) | 0.971 | 1.21 | 0.985 | 0.952 | 1.02 (inactive) | 1.03 (inactive) | 1.11 (inactive) | 1.1 (inactive) | 0.997 (inactive) | 1.02 (inactive) | 0.98 (inactive) | 1.25 (inactive)
21 | CC[C@H]1OC(=O)[C@H](C)[C@@H](O[C@H]2C[C@@](C)(OC)[C@@H](O)[C@H](C)O2)[C@H](C)[C@@H](O[C@@H]2O[C@H](C)C[C@H](N(C)C)[C@H]2O)[C@](C)(O)C[C@@H](C)CN(C)[C@H](C)[C@@H](O)[C@]1(C)O [Azithromycin] (20 µM) | 0 | 0.212 | 0.39 | 0.162 | 0.0612 (active) | 0.0425 (active) | 0.0983 (active) | 0.366 (inactive) | 0.425 (active) | 0.633 (active) | 0.99 (inactive) | 0.115 (active)
22 | CCCN[C@H]1CCc2nc(N)sc2C1 [Pramipexole dihydrochloride] (20 µM) | 0.931 | 0.975 | 1.01 | 1.01 | 1.05 (inactive) | 0.946 (inactive) | 0.974 (inactive) | 0.977 (inactive) | 1.05 (inactive) | 0.98 (inactive) | 1.01 (inactive) | 0.923 (inactive)
23 | CCOC(=O)[C@@](C)(N)Cc1ccc(O)c(O)c1 [Methyldopate hydrochloride] (20 µM) | 0.926 | 1.05 | 1.03 | 1.14 | 0.963 (inactive) | 1.04 (inactive) | 1.09 (inactive) | 1.22 (inactive) | 0.975 (inactive) | 0.898 (inactive) | 1.02 (inactive) | 1.07 (inactive)
24 | c1cnc(N2CCN(Cc3ccc4c(c3)OCO4)CC2)nc1 [Piribedil] (20 µM) | 0.986 | 1 | 1.07 | 0.998 | 0.934 (inactive) | 1.18 (inactive) | 1.02 (inactive) | 1.03 (inactive) | 0.971 (inactive) | 0.962 (inactive) | 0.996 (inactive) | 0.991 (inactive)
25 | CC(=O)[C@@]1(O)CC[C@H]2[C@@H]3C[C@H](C)C4=CC(=O)C=C[C@]4(C)[C@@]3(F)[C@@H](O)C[C@@]21C [Fluorometholone] (20 µM) | 1.02 | 0.986 | 1.01 | 1.14 | 1.05 (inactive) | 1.05 (inactive) | 1.08 (inactive) | 0.992 (inactive) | 0.968 (inactive) | 0.957 (inactive) | 0.983 (inactive) | 1.14 (inactive)
